Bioassay records (PubChem)
Most compounds without a hit are left out; they make up all but 2.5% or so of the library.
Cruzain Triton – blocks cruzain activity in presence of Triton detergent; AID 1478; Potency, µM, for the others: max response, negative = inhibition, actives largely listed as inhibitors; P25779; purified cruzain, Z-FR-AMC fluorescence, 0.01% Triton; 200,000 compounds, 0.43% hits;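 note: plate controls were neutral wells for no effect and buffer without enzyme for full effect; nearly all actives have a fitted effect of over 40% in size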
Target sequence (P25779 123-467 limits assumed): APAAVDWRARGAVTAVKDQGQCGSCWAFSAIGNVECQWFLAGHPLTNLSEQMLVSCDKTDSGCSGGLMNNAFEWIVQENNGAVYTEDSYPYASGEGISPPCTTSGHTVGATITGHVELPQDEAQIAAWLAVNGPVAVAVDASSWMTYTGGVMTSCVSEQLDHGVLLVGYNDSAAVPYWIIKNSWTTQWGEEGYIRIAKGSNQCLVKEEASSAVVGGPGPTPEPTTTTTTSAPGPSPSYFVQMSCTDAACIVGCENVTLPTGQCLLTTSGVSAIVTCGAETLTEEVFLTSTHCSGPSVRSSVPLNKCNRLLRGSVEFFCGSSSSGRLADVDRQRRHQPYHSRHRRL
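In this qHTS format, compounds are incubated with 1.5 nM cruzain for 15 min at room temperature before 2 uM Z-FR-AMC is added. Release of AMC is followed at 360/450 nm, and progress is taken as the 60 s fluorescence difference.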
Cruzain noTriton – blocks cruzain activity in detergent-free assay; P25779; purified cruzain, Z-FR-AMC fluorescence, no detergent; Potency, µM, for inactives: max response, negative = inhibition, usual class: inhibitors; 200,000 compounds, 2.3% hits;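 note: plate controls were enzyme without inhibitor for no effect and buffer without enzyme for full effect; nearly all actives have a fitted effect of over 40% in size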
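Detergent-free condition (0.00005% Triton X-100) in acetate buffer pH 5.5 with DTT. 1.5 nM enzyme and compound were pre-mixed 15 min, then 2 uM Z-FR-AMC substrate added; reaction progress from fluorescence change between first and third reads (60 s).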
* = called active by the depositor. Calls come from the whole dose curve; as a rule, active = well fitted curve in the direction sought with a large enough effect; inconclusive = small, poorly fitted or top-dose-only effect, or another doubt; inactive = no such curve, though single readings can be large; an effect the other way counts as inactive or inconclusive. Potency is the fitted concentration of half-maximal effect.

What do the screens show for `O=C(NC1CCCC1)C(c1ccsc1)N(CCc1ccccc1)C(=O)Cc1cccs1` (stereo unspecified)?
Cruzain Triton: 0.5%; Cruzain noTriton: inconclusive

How did CCc1ccccc1NC(=O)Cn1c(=O)n(Cc2ccc3c(c2)OCO3)c(=O)c2ccc(C(=O)NC3CCCCC3)cc21 do in these assays?
Cruzain Triton: 5.2%; Cruzain noTriton: -9.3%

What do the screens show for `CC(=O)c1cccc(NC(=O)c2c(-c3ccccc3)c(-c3ccccc3)nn(C)c2=O)c1`?
Cruzain Triton: -4.4%; Cruzain noTriton: inconclusive

How did O=C(COc1ccc(Cl)cc1)Nc1nc(-c2ccc(S(=O)(=O)N3CCOCC3)cc2)cs1 do in these assays?
Cruzain Triton: -1.7%; Cruzain noTriton: inconclusive

How did COc1ccc2c(c1)c(CC(=O)Nc1c(C)cccc1C)c(C)n2C(=O)c1ccc(Cl)cc1 do in these assays?
Cruzain Triton: 0.9%; Cruzain noTriton: -12.4%

How did Cc1cc(C)cc(NC(=O)CSc2nc(-c3ccccc3)c3cc(F)ccc3n2)c1 do in these assays?
Cruzain Triton: 2.0%; Cruzain noTriton: -3.9%

What do the screens show for `O=C(NCc1ccccc1Cl)c1cccc(C(F)(F)F)c1`?
Cruzain Triton: -5.5%; Cruzain noTriton: -2.1%

How did CNC(=O)C1CCC(Cn2c(=O)c3sccc3n(CC(=O)Nc3cc(C)cc(C)c3)c2=O)CC1 (stereo unspecified) do in these assays?
Cruzain Triton: -0.4%; Cruzain noTriton: -8.4%

Results for CCOc1ccccc1CNC(=O)c1cccc(NC(=O)c2nsc3ccccc23)c1 ?
Cruzain Triton: -1.8%; Cruzain noTriton: inconclusive

How did COc1ccc(/C=C2\SC(=S)N(CCC(=O)NC3=NCCS3)C2=O)cc1OC do in these assays?
Cruzain Triton: -11.7%; Cruzain noTriton: -14.8%

How did COc1ccc(C(=O)Nc2ccc3c(c2)N(C2CCCC2)C(=O)c2ccccc2S3)cc1OC do in these assays?
Cruzain Triton: -0.8%; Cruzain noTriton: -7.5%

Results for CN(C)C1C(=O)C(C(N)=O)=C(O)[C@@]2(O)C(=O)C3=C(O)c4c(O)ccc(Cl)c4[C@@H](O)C3C[C@@H]12 (stereo partly specified) ?
Cruzain Triton: -6.5%; Cruzain noTriton: 9.4%

How did COc1ccc(C2C(=O)N(C3CCC(C)CC3)CC(=O)N2C2CCCCC2)cc1OC (stereo unspecified) do in these assays?
Cruzain Triton: 0.8%; Cruzain noTriton: 2.3%

Results for CC(C)CCNS(=O)(=O)c1ccc(N2CCCCS2(=O)=O)cc1 ?
Cruzain Triton: 0.2%; Cruzain noTriton: -4.0%

What do the screens show for `O=C(c1ccccc1)c1nc2ccccc2n(CCCn2c(=O)c(C(=O)c3ccccc3)nc3ccccc32)c1=O`?
Cruzain Triton: -0.6%; Cruzain noTriton: 10µM*

Results for CCOC(=O)c1c(-c2ccc(OC)cc2)csc1NC(=O)CCN1C(=O)c2ccccc2C1=O ?
Cruzain Triton: -2.7%; Cruzain noTriton: 15.8µM*

Results for O=C(O)c1ccc(N2CCCCC2)cc1 ?
Cruzain Triton: -5.8%; Cruzain noTriton: -0.1%

What do the screens show for `COc1ccccc1CCNC(=O)C(=O)NCC(c1ccco1)S(=O)(=O)c1ccccc1` (stereo unspecified)?
Cruzain Triton: -2.8%; Cruzain noTriton: 0.6%

How did O=C(OCc1nc2ccccc2s1)c1cccs1 do in these assays?
Cruzain Triton: -0.4%; Cruzain noTriton: -3.8%

How did O=C(COC(=O)CNC(=O)c1ccc(Cl)cc1)Nc1ccc(Cl)cc1C(F)(F)F do in these assays?
Cruzain Triton: 8.91µM*; Cruzain noTriton: 6.31µM*

What do the screens show for `CCCCc1nn2c(=O)cc(COC(=O)c3ccc(NC(=O)C4CCCCC4)cc3)nc2s1`?
Cruzain Triton: 0.9%; Cruzain noTriton: -12.1%

How did CCc1ccc(NS(=O)(=O)c2ccc3[nH]cc(C(=O)NCCCOC(C)C)c(=O)c3c2)cc1 do in these assays?
Cruzain Triton: -3.5%; Cruzain noTriton: 20µM*

Results for Cc1ccc(CO/N=C\Cc2snc(Sc3ncc(C(F)(F)F)cc3Cl)c2C#N)cc1 ?
Cruzain Triton: -7.6%; Cruzain noTriton: 3.98µM*

What do the screens show for `CC(C)(C)C(=O)OCc1cc(=O)n2nc(C3CC3)sc2n1`?
Cruzain Triton: -1.7%; Cruzain noTriton: -2.1%

Results for COc1cc(OC)cc(-c2nc3ccccc3c(=O)o2)c1 ?
Cruzain Triton: 0.0%; Cruzain noTriton: 15.8µM*

How did CCCCC(CC)COC(=O)COc1ccc(Cl)cc1Cl (stereo unspecified) do in these assays?
Cruzain Triton: 1.3%; Cruzain noTriton: 3.6%

What do the screens show for `O=C(NCCCN1CCN(c2ccccc2F)CC1)c1sc2ncccc2c1-n1cccc1`?
Cruzain Triton: -4.1%; Cruzain noTriton: 21.7%

Results for C#CCOC(=O)/C(=C/C=C/c1ccccc1)NC(=O)c1ccccc1 ?
Cruzain Triton: 7.08µM*; Cruzain noTriton: 12.6µM*

How did O=S1(=O)c2ccccc2N(Cc2ccc(Cl)cc2F)c2ccccc21 do in these assays?
Cruzain Triton: -9.5%; Cruzain noTriton: 31.6µM*

How did COc1cc(/C=N/NC(N)=S)cc(Br)c1OCc1ccccc1F do in these assays?
Cruzain Triton: 0.562µM*; Cruzain noTriton: 0.199µM*

Results for S=C(Nc1ccc(Oc2ccc(NC(=S)NC3CCCCC3)cc2)cc1)NC1CCCCC1 ?
Cruzain Triton: -0.5%; Cruzain noTriton: 3.98µM*

Results for Cc1nc(NC(=O)CSc2nnc(-c3ccccc3)c(-c3ccccc3)n2)c(Cl)cc1Cl ?
Cruzain Triton: -12.5%; Cruzain noTriton: inconclusive

How did Cc1ccccc1OCc1ccc(-c2nc(C#N)c(N3CCC(C(N)=O)CC3)o2)o1 do in these assays?
Cruzain Triton: -4.2%; Cruzain noTriton: inconclusive

Results for COCC(=O)N1CCCc2ccccc21 ?
Cruzain Triton: 7.7%; Cruzain noTriton: -9.9%

How did CCc1ccc2nc(N3C(=O)C(O)=C(C(=O)c4ccco4)C3c3cccs3)sc2c1 (stereo unspecified) do in these assays?
Cruzain Triton: 25.1µM*; Cruzain noTriton: inconclusive

How did Cc1ccc(C(=O)NCC(=O)NCC(=O)OCc2ccc(Cl)cc2)cc1 do in these assays?
Cruzain Triton: -2.9%; Cruzain noTriton: 0.5%

What do the screens show for `COc1cc(NC(=O)CCn2c(-c3ccccc3)cc(C(C)=O)c2C)cc(OC)c1`?
Cruzain Triton: -5.8%; Cruzain noTriton: -1.0%

Results for CCCCC[C@H](O)/C=C/[C@@H]1[C@H](C/C=C\CCCC(=O)O)[C@@H](O)C[C@H]1O ?
Cruzain Triton: 5.4%; Cruzain noTriton: 0.9%

How did COc1cccc(-c2csc(-c3c(N)c(C(=O)c4ccccc4)n4ccccc34)n2)c1 do in these assays?
Cruzain Triton: -3.4%; Cruzain noTriton: 7.94µM*

How did Cc1cc(C)c(OCC(=O)N/N=C/c2ccc3c(c2)OCO3)c(C)c1 do in these assays?
Cruzain Triton: 0.2%; Cruzain noTriton: 20µM*

Results for O=C(CSc1nc2ccccc2c(=O)n1Cc1ccco1)NCc1ccco1 ?
Cruzain Triton: -5.9%; Cruzain noTriton: -27.0%

Results for COc1ccc(CCNC(=O)c2ccc3c(c2)N(Cc2c(F)cccc2Cl)C(=O)CS3)cc1OC ?
Cruzain Triton: -2.0%; Cruzain noTriton: -2.4%

What do the screens show for `COc1cc2c(cc1OC)C(COc1cc(C)cc(C)c1)N(C(=O)C(C)(C)C)CC2` (stereo unspecified)?
Cruzain Triton: -0.6%; Cruzain noTriton: inconclusive

How did CC(=O)Nc1ccc(N2N=C(C)C(N=Nc3ccccc3)C2=O)cc1 (stereo unspecified) do in these assays?
Cruzain Triton: -4.7%; Cruzain noTriton: inconclusive

What do the screens show for `Cc1cccc([C@H]2[C@@H]3C=CC(C)C[C@@H]3C(=O)N2Cc2ccccc2)c1` (stereo partly specified)?
Cruzain Triton: -2.5%; Cruzain noTriton: -4.2%

What do the screens show for `O=C(NCCc1cn2ccccc2n1)c1ccccc1F`?
Cruzain Triton: -13.9%; Cruzain noTriton: inconclusive
